Shown are actives, neighbours in structure and some others; about 4.7% of the full set was active somewhere.
D1 agonist – agonists of human D1 dopamine receptor. P21728. HEK293 T-REx D1 cells, calcium flux, agonist mode. activation, % at 2 µM. 360,000 compounds, 1% hits. AID 504660
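Inducible HEK293 T-REx D1 cells, force-coupled to calcium signalling, were plated at 4000 cells/well with tetracycline and held overnight at 30 C. After no-wash calcium dye loading, compound-evoked calcium rise over 180 s flagged agonists.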
D1 antagonist – blocks dopamine activation of the human D1 receptor; HEK293 TREx D1 cells, calcium flux, dopamine EC80; hits give low values; activity change, negative = inhibition, % at 10 µM; 360,000 compounds, 3.2% hits; AID 504652; in the data active means activity change below about -30%
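HEK293 T-REx cells expressing inducible, force-coupled D1 receptor; no-wash Ca dye, 30–90 min RT. Cmpd → 180 s read at 1 Hz → EC80 DA → 180 s read.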
D1 PAM – enhances dopamine response at the human D1 receptor | HEK293 TREx D1 cells, calcium flux, dopamine EC20 potentiation | potentiation, % at 10 µM | 360,000 compounds, 0.036% hits | P21728; in the data active means potentiation above about 30%
TRHR enhancer – allosterically enhances the human TRH receptor. P34981. TRHR cells, fluo-8 calcium fluorescence, EC20 TRH enhancement. enhancement, % at 2 µM. 360,000 compounds, 0.66% hits. AID 493056; in the data active means enhancement above about 30%
Target sequence (P34981 whole entry, looked up): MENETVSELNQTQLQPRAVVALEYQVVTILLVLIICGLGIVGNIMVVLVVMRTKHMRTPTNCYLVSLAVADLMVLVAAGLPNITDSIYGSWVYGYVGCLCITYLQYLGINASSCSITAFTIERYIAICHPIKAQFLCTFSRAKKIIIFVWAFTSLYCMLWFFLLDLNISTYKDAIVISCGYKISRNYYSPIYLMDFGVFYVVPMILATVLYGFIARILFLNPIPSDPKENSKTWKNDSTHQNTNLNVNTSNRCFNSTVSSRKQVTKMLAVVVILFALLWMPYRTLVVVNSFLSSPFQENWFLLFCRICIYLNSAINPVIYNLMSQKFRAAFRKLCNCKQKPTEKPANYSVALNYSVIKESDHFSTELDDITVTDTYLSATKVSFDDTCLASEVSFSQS
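TRHR-expressing cells loaded with fluo-8 calcium dye were read kinetically (ex 480/em 530) during compound addition, then stimulated with an EC20 of TRH (10 nM final). Enhancement of the Gq-mediated intracellular calcium response was scored.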
TRHR ag – activates the human TRH receptor. P34981. TRHR cells, calcium flux fluo-8, FDSS agonist mode. activation, % at 2 µM. 360,000 compounds, 0.18% hits. AID 493084
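Steps: seed TRHR cells overnight; add fluo-8 no-wash Ca dye, RT 30 min–1.5 h; record 10 s baseline; pin-transfer compounds; monitor fluorescence 1 cycle/s for the agonist window. Calcium increases flag candidate agonists.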
A number is an active result; – = inactive; · = no result given. Unless noted, no stated cut-off is given here; in the data, active means activation above about 30%; inactive means the rest.

SMILES	D1 agonist	D1 antagonist	D1 PAM	TRHR enhancer	TRHR ag
COC(=O)c1ccccc1N1C(=O)C2C(C1=O)[C@H]1C=C[C@@H]2C1 (some centres undefined)	–	–	–	–	–
Cc1oc(-c2ccc(Cl)cc2)nc1CN1CCC(C(=O)NCCCN2CCCC(C)C2)CC1 (centres undefined)	–	-30	–	–	–
CCOc1ccc(N(CC(=O)Nc2cccc(F)c2)S(=O)(=O)c2c(C)noc2C)cc1	–	-34	–	–	–
C=CCNC(=O)c1onc(CSc2ccccn2)c1C(=O)NCC=C	–	-60.0	–	–	–
Cn1c(=O)c2c(-c3ccc(Br)cc3)n(Cc3ccc(F)cc3)cc2n(C)c1=O	–	–	–	–	–
Cc1ccc(CNC(=O)C2CCC(=O)N2Cc2ccccc2Cl)cc1 (centres undefined)	–	–	–	–	–
Cc1ccc(Cl)cc1N1CCN(C(=O)c2cnn(-c3ccc(Cl)cc3)c2C2CCNCC2)CC1	38	–	–	–	–
c1cncc(Nc2c3ccccc3nc3ccccc23)c1	–	-30.7	–	–	–
CC(=O)c1cccc(NC(=O)N2CCN(S(C)(=O)=O)CC2)c1	–	–	–	34	–
Clc1cccc(Nc2ncnc3c2cnn3-c2ccccc2)c1	–	-55	–	–	–
CCOC(=O)CSc1nnc(CNC(=O)c2ccc(S(=O)(=O)N3CCCC3)cc2)n1C	53.6	–	–	–	–
CCCCNC(=O)c1ccc2c(=O)n(-c3ccccc3)c(=O)[nH]c2c1	–	-64	–	–	–
O=C(Nc1cccc(-c2nc3ncccc3o2)c1)c1ccc(-c2cccc(Cl)c2Cl)o1	–	–	–	–	–
CCc1ccccc1NC(=O)c1cc2sc(Cl)cc2n1CC	–	–	–	–	–
CCOC(=O)CC1=C(C(=O)OCC)C(c2cccnc2)C(C#N)=C(N)O1 (centres undefined)	–	–	–	33.1	–
O=C(CNC(=O)c1ccc2cc[nH]c2c1)OC(C(=O)Nc1cc(C(F)(F)F)ccc1Cl)c1ccccc1 (centres undefined)	–	–	–	–	–
Cc1ccc2nc(N(Cc3cccnc3)C(=O)C3COc4ccccc4O3)sc2c1 (centres undefined)	–	·	–	–	–
CCC(C)NC(=O)CSc1nc2n[nH]c(C)c2c(=N)n1-c1ccc(C)c(Cl)c1 (centres undefined)	–	–	–	–	–
N#Cc1ccccc1CSc1ccc(-c2nc3ccccc3[nH]2)cn1	–	-35.2	–	–	–
CN(C)CCNC(=O)c1ccc(CS(=O)(=O)c2c(Cl)cccc2Cl)o1	–	–	–	–	–
Cc1cc(C)cc(OCC(=O)NNC(=O)c2ccccn2)c1	–	-38	–	–	–
Cc1cccc[n+]1CC(=O)N1c2ccccc2Sc2ccccc21	–	–	–	31.3	–
Cc1ccc(OC(=O)c2cccc(C(=O)Oc3ccc(C)cc3)n2)cc1	–	–	–	–	–
COc1ccc(S(=O)(=O)N2CCN(Cc3cc(OC)c(O)c(OC)c3)CC2)cc1	–	–	–	–	–
CCCOc1ccc(C(=O)NNC(=S)NC(=O)c2ccccc2)cc1	197	–	–	–	38
SMILES	D1 agonist	D1 antagonist	D1 PAM	TRHR enhancer	TRHR ag
N#Cc1c(NC(=O)C2CCCO2)sc2c1CCCCCC2 (centres undefined)	–	-32	–	–	–
Cc1cccc(NC(=O)CSc2nc3ccccc3nc2N2CCCCC2)c1C	–	–	–	–	–
COc1ccc2cnn(Cc3ccccc3)c(=O)c2c1OC	–	–	–	–	–
O=S1(=O)N=C(Nc2cccc(C(F)(F)F)c2)c2ccccc21	–	–	–	–	–
CCn1c(=N)c(C(=O)NCC2CCCO2)cc2c(=O)n3cc(C)ccc3nc21 (centres undefined)	–	–	–	–	–
COCCCNC(=O)c1ccc(-n2c(-c3ccccc3)cc3c2CCC(C)C3)cc1 (centres undefined)	–	–	–	–	–
COc1cc(OC)cc(C(=O)N2CCN(C(=O)c3ccc(-c4ccccc4)cc3)CC2)c1	–	–	–	36	–
CCc1ccc(-c2nn(CC(=O)NCc3ccccc3)c3c2cnc2ccc(C)cc23)cc1	–	–	–	–	–
Cc1cc2ccccc2n1CCNCc1c(C(=O)N2CCOCC2)nc2ccccn12	–	–	–	–	–
Cc1ccc(S(=O)(=O)NCC(=O)OCc2cc(=O)oc3cc(C)ccc23)cc1	–	–	–	–	–
O=C(NN1C(=O)C2C3C=CC(C4CC34)C2C1=O)c1ccc(Br)cc1 (centres undefined)	–	–	–	–	–
O=C(NCc1nnc(-c2nc3ccccc3[nH]2)o1)C1CCCCC1	–	–	–	–	–
Cc1n[nH]c(C)c1CN(C)C(=O)C1CCC(=O)N(CCc2cccc(F)c2)C1 (centres undefined)	–	-33	–	–	–
O=C(Nc1ccc2c(c1)OCO2)N1CCN(c2ccccc2)CC1	–	–	–	–	–
O=C(NCC1CCOCC1)c1ccc2nc(Cc3cccc(Cl)c3)oc2c1	–	-53.2	–	–	–
CC1(CC(=O)N/N=C/c2ccc(OCc3ccc(Cl)cc3Cl)cc2)OCCCO1	–	-31.3	–	–	–
COc1ccc(NC(=O)C(=O)NCC(c2ccc3c(c2)OCO3)N2CCN(C)CC2)cc1 (centres undefined)	–	–	–	–	–
COc1ccc([C@H]2CC(=O)C=C(c3cccc(OC(F)(F)F)c3)C2)cc1	–	-30.1	–	–	–
COC(=O)c1ccccc1SC1CC(=O)N(c2ccccc2)C1=O (centres undefined)	–	–	–	–	–
CCN(CC)CCNc1nc2ccccc2n1C	–	-37	–	–	–
CCCCN(C)S(=O)(=O)c1ccc(C(=O)N(CCN(C)C)c2nc3ccc(C)cc3s2)cc1	–	-39	–	–	–
C[C@@H](CSc1ccccc1)CN1CC[C@H](O)CCC1=O	–	-31.0	–	–	–
CCc1ccccc1NC(=O)C1CCCN(S(=O)(=O)c2ccc3[nH]c(=O)ccc3c2)C1 (centres undefined)	–	–	–	–	–
Cc1ccc(S(=O)(=O)Nc2ccc3nc(C)sc3c2)cc1	–	-34	–	–	–
COc1ccccc1N1CCN(c2nc3ccc(C(=O)c4ccccc4)cc3n3c(C)nnc23)CC1	–	–	–	–	–
Cn1cc(CN2CCN(Cc3ccc4c(c3)OCO4)CC2)c(-c2ccccc2F)n1	–	-31	–	–	–
COC(=O)C1=C(C)N(Cc2ccccc2)C(=S)N[C@H]1c1ccccc1	–	–	–	–	–
Cc1ccc(C)c(NC(=O)CCc2c(C)n(C)c3cc(-c4ccccc4C)nn3c2=O)c1	–	–	–	–	–

Assay outcomes (PubChem)
